28 compounds from PubChem BioAssay (Tox21) can be followed below.

Values joined by “and” are separate entries in the source; they are usually repeats but may differ in a detail not shown here. Equal entries are not always repeated. Inconclusive results are not listed. A structure can be active in one record and inactive in another. Active and inactive are the calls of the source. Unless noted, calls follow the shape of the dose curve; as a rule, active = well fitted curve in the direction sought with a large enough effect in the repeat runs; inconclusive = weak or mixed curves; inactive = no such curve, though single readings can be large; an effect the other way counts as inactive or inconclusive.

Test [1] in a line: qHTS assay to identify small molecule antagonists of the glucocorticoid receptor (GR) signaling pathway - cell viability counter screen (AID 720693). Also: nearly all actives have a fitted effect of over 55% in size. In general terms: In qHTS, concentration-response curves come from the screen itself.
The nature of test [2]: qHTS assay for identifying genotoxic compounds that show differential cytotoxicity against isogenic chicken DT40 cell lines with known DNA damage response pathways - wild type cell line (AID 743012). Also: nearly all actives have a fitted effect of over 60% in size. Also: potency is read from the fitted curve at half-maximal effect. Summed up:
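300 wt DT40 cells/well; cpd (DMSO) pintool-transferred after ~0.5 h at 37 C/5% CO2; 40 h incubation; CellTiter-Glo added, 30 min RT; luminescence read.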

Test [3] in a line: qHTS assay for identifying genotoxic compounds that show differential cytotoxicity against isogenic chicken DT40 cell lines with known DNA damage response pathways - Rev3 mutant cell line (AID 743014). Also: nearly all actives have a fitted effect of over 55% in size. Also: potency is read from the fitted curve at half-maximal effect.
The nature of test [4]: qHTS assay for identifying genotoxic compounds that show differential cytotoxicity against isogenic chicken DT40 cell lines with known DNA damage response pathways - Rad54/Ku70 mutant cell line (AID 743015). Also: nearly all actives have a fitted effect of over 60% in size. Also: potency is read from the fitted curve at half-maximal effect.
Test [5] can be described thus: qHTS assay to identify small molecule antagonists of the androgen receptor (AR) signaling pathway - cell viability counter screen (AID 743033; also: nearly all actives have a fitted effect of over 45% in size; also: potency is read from the fitted curve at half-maximal effect).
Test [6] has as its target Androgen receptor (Homo sapiens) (UniProt P10275). Nature of the test: qHTS assay to identify small molecule antagonists of the androgen receptor (AR) signaling pathway (AID 743035; active = well fitted inhibition curve with a large enough effect in the signal ratio in the repeat runs, not every such curve was filed as active; the % refers to the signal ratio). The method, boiled down: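 In this cell-based reporter screen, compounds were tested in concentration series against R1881-activated HEK293 cells expressing beta-lactamase under UAS control; after 16 h at 37C, FRET substrate was added and fluorescence read 2 h later.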

The target is the same in test [7]. Nature of the test: qHTS assay to identify small molecule agonists of the androgen receptor (AR) signaling pathway (AID 743036; active = well fitted activation curve with a large enough effect in the signal ratio in the repeat runs, with a control signal flat, not every such curve was filed as active; the % refers to the signal ratio). The method, boiled down:
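Screening used 2,000 AR-bla HEK293 cells per well, treated 16 h at 37C with test compounds in DMSO alongside positive and DMSO-only controls; beta-lactamase activity was then read by LiveBLAzer B/G FRET fluorescence after 2 h at room temperature.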

For test [8] the target is unchanged. Description: qHTS assay to identify small molecule agonists of the androgen receptor (AR) signaling pathway using the MDA cell line (AID 743040; also: nearly all actives have a fitted effect of over 20% in size). Particulars: MDA-kb2 AR-luc cells, MMTV luciferase, 16 h, stronger effect = higher value. The method, boiled down: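 Cell-based luciferase reporter: MDA-kb2, MMTV promoter (AR + GR response elements). 16 h compound exposure at 37C; ONE-Glo, 30 min RT, luminescence.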

A short description of test [9]: qHTS assay to identify small molecule antagonists of the androgen receptor (AR) signaling pathway using the MDA cell line - cell viability counter screen (AID 743041; also: nearly all actives have a fitted effect of over 45% in size; also: potency is read from the fitted curve at half-maximal effect). The method, boiled down: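 In this qHTS counter assay, fluorescence intensity after CellTiter-Fluor addition indicated viability of MDA-kb2 AR-luc cells given compounds and R1881 for 16 h at 37C.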

Test [10] in a line: qHTS assay to identify small molecule antagonists of the thyroid receptor (TR) signaling pathway - cell viability counter screen (AID 743064). Also: nearly all actives have a fitted effect of over 50% in size. Also: potency is read from the fitted curve at half-maximal effect. Summed up:
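Viability of T3-stimulated (1 nM final) GH3.TRE-Luc cells is measured by CellTiter-Fluor fluorescence after 23.5 h compound exposure at 37 °C plus 30 min reagent incubation.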
% is scaled to controls: 0 for no effect and ±100 for the full control effect.

Sequence of Androgen receptor (Homo sapiens) (P10275 whole entry, looked up): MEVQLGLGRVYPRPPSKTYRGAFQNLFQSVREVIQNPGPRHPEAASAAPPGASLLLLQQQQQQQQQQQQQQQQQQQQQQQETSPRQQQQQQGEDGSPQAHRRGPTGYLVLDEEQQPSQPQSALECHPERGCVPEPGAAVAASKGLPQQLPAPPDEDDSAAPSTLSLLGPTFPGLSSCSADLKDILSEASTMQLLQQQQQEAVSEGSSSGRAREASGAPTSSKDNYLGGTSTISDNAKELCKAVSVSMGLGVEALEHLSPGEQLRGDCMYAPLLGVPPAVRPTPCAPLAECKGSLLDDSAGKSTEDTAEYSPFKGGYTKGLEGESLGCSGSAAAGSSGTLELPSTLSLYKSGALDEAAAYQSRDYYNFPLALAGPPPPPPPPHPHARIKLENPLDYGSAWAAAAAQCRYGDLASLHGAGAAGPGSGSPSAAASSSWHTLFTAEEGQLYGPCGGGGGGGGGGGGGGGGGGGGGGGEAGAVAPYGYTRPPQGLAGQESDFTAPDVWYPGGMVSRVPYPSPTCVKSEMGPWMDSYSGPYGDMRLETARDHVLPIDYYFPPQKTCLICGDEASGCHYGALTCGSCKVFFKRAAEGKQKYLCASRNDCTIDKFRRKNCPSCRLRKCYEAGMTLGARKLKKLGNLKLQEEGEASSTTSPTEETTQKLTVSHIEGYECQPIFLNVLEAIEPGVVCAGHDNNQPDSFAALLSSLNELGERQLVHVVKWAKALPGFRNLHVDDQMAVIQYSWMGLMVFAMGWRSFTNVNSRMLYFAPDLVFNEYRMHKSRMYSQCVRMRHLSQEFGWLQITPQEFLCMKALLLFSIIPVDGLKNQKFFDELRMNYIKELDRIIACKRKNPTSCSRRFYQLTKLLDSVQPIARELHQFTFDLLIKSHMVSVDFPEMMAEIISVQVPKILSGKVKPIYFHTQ

For `CO[Si](CCCNCCN)(OC)OC`, the Potency result in test [1], in test [2], in test [3], in test [4], in test [5] and in [6] was “inactive” each time. Besides, the Potency entry in test [7], in test [9] and in [10] was “inactive” each time. In addition, the activity change in [8] (at 70.3 µM (top of the series)) was -2.52% (inactive); in [8] (at 95 µM (top of the series)) it was 0.325% (inactive).

As for `COC(=O)OC`, the Potency result in test [1], in test [2], in test [3], in test [4], in test [5] and in test [9] was “inactive” throughout. Moreover, in [10], the Potency result was “inactive”.

Turning to `CCCCC(=O)O`, the Potency result in test [1], in [2], in test [3], in test [4], in test [5] and in test [9] was “inactive” each time. In addition, the Potency entry in test [10] was “inactive”.

Regarding `NC1CCCCC1N` (centres undefined), the Potency entry in [1], in test [2], in [3], in test [4], in test [5] and in test [9] was “inactive” in each case.

For `CC(=O)OC/C=C(\C)CCC=C(C)C`, the Potency entry in [1], in [2], in test [3], in [4], in test [5] and in test [9] was “inactive” in each case. Also, the Potency entry in [10] is “inactive”.

For `CC(C)=CCC/C(C)=C/C=O`, the Potency result in test [1], in test [2], in [3], in test [4], in [5] and in [9] was “inactive” throughout. In addition, the Potency entry in test [10] is “inactive”.

Take `Cc1ccncc1`: the Potency result in [1], in [2], in test [3], in test [4], in [5] and in [9] was “inactive” each time. In addition, in test [10], the Potency entry is “inactive”.

Take `CCCCCCCCC(=O)O`: the Potency result in test [1], in [2], in test [3], in test [4], in [5] and in test [9] was “inactive” each time. The Potency result in test [10] was “inactive”.

Take `C=C1C[C@]23C[C@@]1(O)CC[C@H]2[C@@]12C=C[C@H](O)[C@@](C)(C(=O)O1)[C@H]2[C@@H]3C(=O)O`: the Potency entry in test [1], in test [2], in test [3], in test [4], in [5] and in test [9] was “inactive” throughout. Moreover, in [10], the Potency entry is “inactive”.

Turning to `CCOC(=O)CC(=O)OCC`, the Potency result in [1], in test [2], in test [3], in test [4], in test [5] and in [9] was “inactive” each time. Further, in [10], the Potency result is “inactive”.

For `COc1ccccc1[N+](=O)[O-]`, the Potency result in test [1], in test [2], in test [3], in [4], in test [5] and in [9] was “inactive” throughout. In test [10], the Potency result is “inactive”.

As for `CCCCCCCC(=O)O`, the Potency result in test [1], in [2], in [3], in [4], in test [5] and in [9] was “inactive” throughout. In addition, the Potency result in [10] was “inactive”.

In the case of `CC1=CC(=O)CC(C)(C)C1`, the Potency entry in [1], in test [2], in test [3], in test [4], in [5] and in test [9] was “inactive” each time. The Potency result in [10] is “inactive”.

In the case of `COc1ccc2cc3[n+](cc2c1OC)CCc1cc2c(cc1-3)OCO2`, the Potency entry in test [1] and in test [10] was “inactive” each time. In addition, the Potency in [2] was 2.37 µM (active) and 4.36 µM (active); in test [3], 3.35 µM (active) and 3.09 µM (active); in [4] it was 4.22 µM (active) and 5.49 µM (active); in test [9], 22.1 µM (active) and 7.75 µM (active).

Regarding `C=CC(=O)NCOCCCC`, the Potency result in test [1], in [2], in [3], in [4], in [5] and in test [9] was “inactive” throughout. In test [10], the Potency result is “inactive”.

Take `Cc1cc(C)cc(O)c1`: the Potency entry in [1], in test [2], in [3], in [4], in test [5] and in test [9] was “inactive” throughout. In addition, the Potency entry in test [10] was “inactive”.

In the case of `O=c1n(CCCN2CCN(c3cccc(Cl)c3)CC2)nc2ccccn12`, the Potency entry in [1], in [5], in test [9] and in test [10] was “inactive” throughout. For the same compound, the Potency result was “inactive and 54.5 µM (active)” in test [2]; “inactive and 54.5 µM (active)” in [3]; “inactive and 43.3 µM (active)” in test [4].

For the compound `O=C1C(N(CO)C(=O)NCO)N(CO)C(=O)N1CO` (centres undefined), the Potency result in test [1], in [2], in [3], in test [4], in test [5] and in [9] was “inactive” in each case. In addition, the Potency result in [10] is “inactive”.

As for `OCCOCCOCCOCCOCCO`, the Potency entry in test [1], in test [2], in test [4], in [5], in test [9] and in test [10] was “inactive” throughout. Besides, the Potency result in test [3] is “inactive and 24.3 µM (active)”.

For the compound `O=C(O)Cc1c[nH]c2ccccc12`, the Potency result in test [1], in [2], in test [3], in test [4], in [5] and in test [9] was “inactive” in each case. The Potency entry in [10] is “inactive”.

Turning to `CC(CN1c2ccccc2Sc2ccccc21)N(C)C` (centres undefined), the Potency result in test [1] was “inactive”. Besides, the Potency in [2] is 21.1 µM (active) and 55 µM (active) and 54.5 µM (active); in [3], 26.6 µM (active) and 27.6 µM (active) and 24.3 µM (active); in test [4], 26.6 µM (active) and 30.9 µM (active) and 54.5 µM (active); in [5] it was “inactive and 44.1 µM (active)”; in test [10], 23.7 µM (active) and 5.5 µM (active) and 30.6 µM (active).

As for `N#CCC(=O)O`, the Potency result in [1], in test [2], in test [3], in test [4], in [5] and in test [9] was “inactive” each time. Besides, in test [10], the Potency result was “inactive”.

Consider `CC(COCC(C)OC(=O)c1ccccc1)OC(=O)c1ccccc1` (centres undefined), for which the Potency result in [1], in test [3], in [5], in test [9] and in test [10] was “inactive” in each case. For the same compound, the Potency in [4] is 61.1 µM (active).

With `O=Cc1ccc(CO)o1`, the Potency entry in test [1], in test [2], in test [3], in test [4], in test [5] and in test [9] was “inactive” each time. Further, the Potency result in test [10] is “inactive”.

Take `CN=C(NC#N)NCCSCc1nc[nH]c1C`: the Potency result in test [1], in test [2], in test [5], in test [9] and in test [10] was “inactive” each time. Besides, the Potency result in test [3] is “inactive and 54 µM (active)”; in test [4] it was “inactive and 13.6 µM (active)”.

Regarding `NC(=O)c1ncn([C@@H]2O[C@H](CO)[C@@H](O)[C@H]2O)n1`, the Potency entry in [1], in test [5] and in [9] was “inactive” each time. The Potency is 668 nM (active) and 5.12 µM (active) in test [2]; 750 nM (active) and 1.62 µM (active) in [3]; 1.68 µM (active) and 4.07 µM (active) in [4]; 33.5 µM (active) in test [10].

Consider `O=C(c1ccccc1)c1ccc(O)c(O)c1O`, for which the Potency entry in test [1], in test [5] and in test [9] was “inactive” throughout. Further, the Potency in [3] and in test [4] was 61.1 µM (active) throughout.

For `CCCCCNCCCCC`, the Potency entry in test [1], in test [2], in test [3], in [4], in test [5] and in [9] was “inactive” throughout. Besides, the Potency result in test [10] is “inactive”.
